# PfHsp90 set2: reduces growth (ATP signal) of yeast expressing P. falciparum Hsp90 | S. cerevisiae expressing PfHsp90, BacTiter-Glo ATP, 48 h; yeast lacking PDR1 and PDR3 efflux regulators | inhibition, % at 9.4 µM | hit rate 0.32% among 310,000;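 active means every replicate shows inhibition above about 80%, whatever the replicate mean, limit read from the data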;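 further: 0% = DMSO neutral controls and 100% = 20 µM radicicol positive controls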
# NSD2 inh: inhibitors of human histone methyltransferase NSD2 | O96028 | NSD2 peptide methylation, AlphaScreen, 120 min | inhibition, % at 12.5 µM | hit rate 0.54% among 310,000 | AID 743445; in the data active means inhibition above about 50%
# MITF TRPM1 inh: MITF TRPM1 promoter inhibition in SK-MEL-5 cells; SK-MEL-5 TRPM1 promoter luciferase, 24 h; inhibition, % at 12.5 µM; hit rate 0.83% among 330,000; AID 488899;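 active means mean inhibition across replicates of 60% or more, whatever share of single replicates reaches that level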
# Wnt bcat act: Wnt/beta-catenin pathway activation | Wnt/beta-catenin reporter cell assay, activator, plate reader | activation, % at 9.35 µM | hit rate 1.2% among 300,000 | AID 743398; in the data active means activation above about 30%, passing the limit was not always enough;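 further: 0% = neutral control wells and 100% = positive control wells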
# MITF TRPM1 HTS: activators of MITF-driven TRPM1 promoter activity in SK-MEL-5 cells | SK-MEL-5 TRPM1-promoter luciferase, 24 h; % of positive control, neutral wells = 0 | hit rate 0.75% among 300,000 | activation, % at 12.5 µM;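 active means mean activation of at least 80% with every replicate also reaching 80%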;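 further: 0% = neutral control wells and 100% = parthenolide positive control wells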
# Glyco luc inh: blocks N-linked glycosylation in D54 reporter cells; hit rate 0.23% among 360,000; D54 ERlucT glycosylation luciferase reporter, 24 h; percent of 100 nM tunicamycin response; reporter increase, % at 12.5 µM;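 active means mean luciferase reporter signal, scaled so untreated is 0 and the glycosylation-blocking control 100, at or above a set limit in every replicate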;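 further: luciferase carries N-glycosylation sites so blocking glycosylation raises the light; 0% = median of neutral control wells and 100% = median of 100 nM tunicamycin wells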
# * = called active by the depositor; ? = inconclusive; nt = no result given. The list is not random: actives were taken first. Their share in the collection is about 2.9%.
SMILES,PfHsp90 set2,NSD2 inh,MITF TRPM1 inh,Wnt bcat act,MITF TRPM1 HTS,Glyco luc inh
O=C1c2ccccc2NC(c2ccc(Cl)cc2Cl)N1O (stereo unspecified),-5,-1,4,nt,-2,-2
CC1=NN(C(N)=S)C(=O)C1N=Nc1ccc(S(N)(=O)=O)cc1 (stereo unspecified),5,1,5,-1,-5,3
Cc1nn(-c2ccccc2)c(N)c1-c1ccccc1,nt,6,-105,?,114*,1
COc1cccc2[nH]c(=O)c(-c3ccccc3)cc12,-31,3,-89,21,105*,-4
C/C(=C\c1ccccc1)C(=O)NCc1ccco1,10,1,-25,32*,31,-1
COc1cc(OC)c2ccc(=O)oc2c1C(CCN1CCCC1)c1ccc(N(C)C)cc1 (stereo unspecified),-2,nt,3,-3,-1,-4
C=CCC(C#N)(c1ccc(OC)c(OC)c1)c1cnccn1 (stereo unspecified),2,nt,5,0,-5,2
Cc1ccc(C(C)C)c(OCC(=O)Nc2ccc3c(c2)nc(CCN2CCCCC2)n3C)c1,4,10,95*,-3,-94,-7
Cc1cc2c(c(=O)o1)[C@@]1(C(=O)N(C)c3ccccc31)C1=C(CC(C)(C)OC1=O)O2,nt,nt,nt,-2,nt,nt
O=C(CSc1ccc(-c2nc3ccccc3[nH]2)cn1)Nc1ccc(S(=O)(=O)N2CCCC2)cc1,-60,-1,-13,41*,13,2
N#Cc1ccc(C(=O)NCC2CCN(C(=O)C(=O)c3cccs3)CC2)cc1,nt,6,nt,1,nt,nt
Cc1[nH]nc2c1C(c1ccc(F)cc1)N(c1ccccc1)C2=O (stereo unspecified),nt,nt,nt,-1,nt,nt
COC(=O)[C@@H](Cc1ccc(O)cc1)NC(=O)[C@H]1O[C@@H](n2cnc3c(=O)[nH]c(N)nc32)[C@H](O)[C@@H]1O,nt,nt,nt,-1,nt,nt
O=C(CN(C(=O)c1ccccc1Cl)N1C(=O)C2C3C=CC(C3)C2C1=O)c1cccs1 (stereo unspecified),21,-21,13,1,-14,-1
C#CCOc1ccc2ccccc2c1/C=C(/C#N)c1ccc(C(=O)O)cc1,-7,3,6,-3,-8,2
NC(=O)c1ccc(NC(=O)C#Cc2ccccc2)cc1,12,-3,7,41*,-9,-9
Cc1ccc(C(=O)Nc2ccc(N3CCCC3)cc2)cc1,-7,3,-33,12,36,-1
CC1=NOC(=O)/C1=C\c1ccc(-c2ccc(Cl)cc2Cl)o1,72,13,73*,-15,-71,5
O=[N+]([O-])c1ccc(O)c2ncccc12,109*,nt,45,-3,-45,-6
O=C1/C(=N\S(=O)(=O)c2cccs2)C([n+]2ccccc2)=C([O-])c2ccccc21,6,nt,104*,-9,-104,-10
Cc1cc(C)c2ccc(N)nc2c1O,-19,nt,74*,nt,-75,-3
CCN(CC(=O)NCc1ccc(Cl)cc1)C(=O)c1ccc(C#N)cc1,-14,3,2,-1,0,0
O=C1CCC(C(=O)N2CCCC(C(=O)c3ccc4c5c(cccc35)CC4)C2)=NN1 (stereo unspecified),-19,1,-1,0,3,4
CC(C)Cc1ccc(/C=C/C(=O)NC2CC2)cc1,-7,-2,-81,54*,80,-5
COc1ccc(OC)c(S(=O)(=O)Nc2ccc3c(c2)C(=O)OC3)c1,22,1,-3,-4,nt,2
SMILES,PfHsp90 set2,NSD2 inh,MITF TRPM1 inh,Wnt bcat act,MITF TRPM1 HTS,Glyco luc inh
O=C(N[C@H](Cc1ccccc1)C(=O)NCc1ccc2c(c1)OCO2)[C@H]1O[C@@H](n2ccc(=O)[nH]c2=O)[C@H](O)[C@@H]1O,nt,1,nt,0,nt,nt
Cc1c(/C=C/C(=O)c2ccc(Cl)s2)cnn1C,nt,-3,-61,61*,nt,3
CC(C)c1ccc(Nc2nnc(SCC(=O)NCC3CCCO3)s2)cc1 (stereo unspecified),nt,-4,-33,47*,37,-6
CN(c1cccnc1)c1ccc(NC(=O)Cc2c[nH]c3ccccc23)cc1-c1cccnc1F,nt,nt,nt,-5,nt,nt
O=c1c(Cl)c(Cl)cnn1Cc1ccc(F)cc1,-44,-1,81*,nt,-79,6
Nc1ccc(O)c(-c2nc3ccccc3s2)c1,1,-5,1,2,1,-1
